For 37 compounds, growth results are on record in PubChem BioAssay (NCI).

Compounds without any hit were thinned out: in the full panel of roughly 83,000, 20% have a hit.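 For each line, cells grew in 96-well plates with the test compound present at a single concentration for 48 hours.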 The source made the active and inactive calls. The calls were made as follows: active = growth percent below 10; inactive = the rest.

In this assay the test system is HCC-2998 colon. The assay can be described thus: NCI-60 one-dose screen, 48 h (100 = growth as untreated, 0 = no growth, -100 = all killed). The settings on record: 10 µM.
With `O=C(/C=C/Nc1ccc(F)cc1F)c1ccc2c(c1)Nc1ccccc1S2`, the growth was 79.7% (inactive).
Next, `C=C1CC[C@H](C(=C)C)[C@H]2C=C(C)C(=O)C3=C(C(=O)[C@@](C)(O)C3)[C@H]12`: -84.4% (active); `CN(CCO)c1oc(-c2ccccc2)nc1[P+](c1ccccc1)(c1ccccc1)c1ccccc1`: 10.8% (inactive).
Under `O=C(CNc1nc(-c2ccccc2)cs1)Nc1ccc([N+](=O)[O-])cc1Cl` stands 7.28% (active); under `COc1ccc(CCN2C(=O)/C(=C/c3csc(C#N)n3)SC2=S)cc1OC`, 116% (inactive); under `Cc1ccc([N+](=O)[O-])c(C(=O)Nc2ccc(-c3ccc4c(c3)NC(=O)/C4=C\c3ccc[nH]3)cc2)c1`, 47.6% (inactive).
Under `COc1ccc(-c2nc(S(=O)(=O)c3ccccc3)c(S(C)(=O)=O)o2)cc1` stands -26.8% (active); under `Cc1ccc(-c2ccc(SCC(=O)Nc3ccc(Cl)c(C(F)(F)F)c3)nn2)cc1`, 12.9% (inactive).
For `Cc1ccn2c(C(=O)c3ccc(Br)cc3)cc(-c3cc(-c4ccc(N(C)C)cc4)c(C#N)c(N)n3)c2c1`, the growth is 64.6% (inactive).
Under `O=c1[nH]c2ccccc2cc1CSc1ccc(Nc2nccc(-c3ccc(Cl)cc3)n2)cc1` stands 14.6% (inactive).
Consider `CC1(C)CC[C@]2(C(=O)Nc3ccccc3)CC[C@]3(C)C(=CC[C@@H]4[C@@]5(C)CC[C@H](N)C(C)(C)[C@@H]5CC[C@]43C)[C@H]2C1`, for which the growth was -64.3% (active).
Under `Cc1ccc(NC(=O)NCn2c(=O)[nH]c3ccccc3c2=O)cc1` stands 102% (inactive).
On to `COc1cc(/C=C/C(=O)c2cc(OC)c(OC)c(OC)c2)ccc1Oc1nc(Nc2ccc(F)cc2)nc(N(C)C)n1`, for which the growth is -81.5% (active).
Next, `Cn1cc(/C=N/Nc2ccnc3cc(Cl)ccc23)c2ccccc21`: -87.8% (active).
`N#Cc1ccc(-c2nn(-c3ccc(C(=O)O)cc3)cc2CNc2cc(Cl)cc(C(F)(F)F)c2)cc1`: the growth was -27.7% (active).
Next, `O=C1NC(=NC23CC4CC(CC(C4)C2)C3)N/C1=C\c1ccc2ncccc2n1`: 3.26% (active).
Under `COc1ccc(/C=C/C(=O)c2ccc(NC(=O)CN3C(=O)NC(C)(c4ccccc4)C3=O)cc2)cc1` (configuration not stated) stands 102% (inactive); under `O=C(c1ccc(Cl)cc1)C1[C@H](c2ccccc2Br)[C@@H](c2ccccc2)NC12C(=O)Nc1ccc(Cl)cc12` (some centres not stated), -0.337% (active); under `O=C1CCC(N2Cc3cc(NC(=O)COc4ccccc4)ccc3C2=O)C(=O)N1` (configuration not stated), 83.5% (inactive).
As for `CC1(c2ccccc2)NC(=O)N(CC(=O)Nc2ccc(C(=O)/C=C/c3ccc(Cl)cc3)cc2)C1=O` (configuration not stated), the growth is -99.1% (active).
Under `C#CCNC(=O)CCC(=O)OC[C@]12CC[C@@H](C(=C)C)[C@@H]1C1CC[C@@H]3[C@@]4(C)CCCNC(C)(C)[C@@H]4CC[C@@]3(C)[C@]1(C)CC2` (some centres not stated) stands -99.1% (active); under `CCCn1c(=O)c2[nH]c(-c3ccc(OCc4nc5ccc(F)cc5[nH]4)cc3)nc2n(CCC)c1=O`, 83.2% (inactive).
On to `COC[C@@H](CC(C)C)N=C1NC(=O)/C(=C/c2ccc3ncsc3c2)N1`, for which the growth was 15.5% (inactive).
Next, `COc1ccc(C=CC(=O)c2ccc(-n3c(C)nc4c(cnn4-c4ccccc4)c3=O)cc2)cc1`: 86.8% (inactive); `O=C(c1ccc(Cl)cc1)C1[C@H](c2ccccc2Br)[C@@H](c2ccccc2)NC12C(=O)Nc1ccc(Br)cc12` (some centres not stated): -13.2% (active).
Regarding `O=C(Nc1cccc(C(F)(F)F)c1)c1cncc(C#Cc2cnc3ccc(N4CCOCC4)nn23)c1`, the growth is -4.89% (active).
Under `N#Cc1c(-c2ccc(F)cc2)nc(SCc2ccc([N+](=O)[O-])cc2)nc1N1CCOCC1` stands 90.7% (inactive).
Next, `NS(=O)(=O)c1ccc(NC(=O)CSc2ccc(-c3ccc(Cl)cc3)nn2)c(Br)c1`: 58.2% (inactive).
Under `CC(=O)NCC1=C(C)C=C2C(=O)[C@](C)(O)C3(CC3)C(C)=C21` stands -79.4% (active); under `CC(=O)Nc1nc(-c2ccc(N3CCN(C)CC3)c(NS(=O)(=O)c3cccc4c(N(C)C)cccc34)c2)cs1`, 43% (inactive); under `O=C(CSc1nnc(-c2ccc3nc(-c4ccc(Cl)cc4)[nH]c3c2)o1)Nc1ccc(Br)cc1`, 28.9% (inactive).
As to `COc1cc2c3c(n(CCCNCCO)c(=O)c2cc1OC)-c1nc2c(cc1C3=O)OCO2`, the growth is 11.6% (inactive).
Turning to `Cc1ccc(NCC(=O)Nn2c(COc3ccccc3)nc3ccccc3c2=O)cc1`, the growth is 95.7% (inactive).
Next, `O=C(c1ccccc1)n1ccc(-c2cc3cc(Br)ccc3oc2=O)n1`: 17% (inactive).
Next, `Cc1ccc(CSc2nc(Cl)c(C#N)c(-c3ccc(F)cc3)n2)cc1`: 87.8% (inactive).
Under `COc1cc(/C=C/C(=O)c2ccc(F)cc2)ccc1Oc1nc(Nc2ccc(F)cc2)nc(N(C)C)n1` stands 89% (inactive).
For the compound `COc1cc2oc(-c3cccc(C(=O)Nc4ccc(Cl)cc4)c3)cc(=O)c2c(OCCNC(=O)CNC(=O)OC(C)(C)C)c1OC`, the growth was 102% (inactive).
